SMILES strings stand for the structures. Inconclusive results are not listed. Active and inactive are the calls of the source. Rule for the calls: active = hit-call score of the fitted dose curve at least 0.9, where 1 is the maximum; inconclusive = response in the unintended direction; inactive = score below 0.9.

A short description of one experiment: ACEA_AR_agonist_AUC_viability: ACEA Biosciences xCELLigence Real-Time Cell Analysis on Androgen Receptor Agonism for Viability (AID 2283775).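 For AC50: viability read 80 hours after compound addition.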 The procedure, abridged:
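22Rv1 cells; impedance growth kinetics; 8-pt 1:4 dilutions from 100 uM top final, ≤0.5% DMSO; n = 2; 80 h read; AUC viability, loss-of-signal vs DMSO.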
As for `CC(C)(OO)c1ccccc1`, the compound was called inactive.
The same measure, in the same setting: as for `O=S(=O)(c1ccc(Cl)cc1)c1ccc(Cl)cc1`, the entry is “inactive”.
For the compound `C=C(C)C(=O)[O][Sn]([CH2]CCC)([CH2]CCC)[CH2]CCC`, the AC50 was 1.43 µM (active).
`Clc1ccc(C2(Cn3cncn3)CC(Br)CO2)c(Cl)c1` (stereo not drawn): the outcome was inactive.
Still for that read-out and setting: the value for `C=CCc1ccc(OC)cc1` was “inactive”.
As for `COc1cc(-c2ccc(N)c(OC)c2)ccc1N`, the AC50 was 27.1 µM (active).
In the case of `Fc1ccc(C2(Cn3cncn3)OC2c2ccccc2Cl)cc1` (stereo not drawn), the call was inactive.
As to `O=C(O)C(F)(F)C(F)(F)C(F)(F)C(F)(F)C(F)(F)C(F)(F)C(F)(F)C(F)(F)C(F)(F)C(F)(F)F`, the AC50 is 36 µM (active).
Turning to `[O-][Cl+2]([O-])O`, the result was inactive.
On the same count and under the same terms, the value for `O=C/C=C/c1ccccc1` was “inactive”; that for `COc1ccc(C=O)cc1` was “inactive”; that for `O=C(NCO)NCO` was “inactive”.
Take `Cn1sc(Cl)cc1=O`: the AC50 is 77.2 µM (active).
Take `Cc1ccccc1C(=O)Nc1cccc(OC(C)C)c1`: the call was inactive.
On the same count and under the same terms, as for `O=C(OC1CCCCC1)c1ccccc1C(=O)OC1CCCCC1`, the entry is “inactive”; as for `N#CN=C(N)N`, “inactive”.
Turning to `O=[N+]([O-])c1ccc(O)c([N+](=O)[O-])c1`, the AC50 was 50 µM (active).
The same measure, in the same setting: the value for `CCN1CCC2(CC1)COc1cc3c(cc12)N(C(=O)c1ccc(-c2ccc(-c4nnc(C)o4)cc2C)cc1)CC3` was 9.92 µM (active).
Regarding `Cl/C=C\C[N+]12CN3CN(CN(C3)C1)C2`, the compound was classed as inactive.
As for `C=C(C)C#N`, the compound was called inactive.
Still for that read-out and setting: the value for `BrCCBr` was “inactive”.
Still for that read-out and setting: the value for `O=C1CCCN1` was “inactive”; that for `CCC[CH2][Sn]([Cl])([Cl])[Cl]` was “inactive”.
As for `CCC[CH2][Sn]([CH2]CCC)([CH2]CCC)[O]C(=O)c1ccccc1`, the AC50 is 4.45 µM (active).
For the compound `O=C(Cc1ccccc1)c1ccccc1`, the outcome was inactive.
Still for that read-out and setting: the value for `CCCCOCCOC(C)=O` was “inactive”; that for `NC(=O)O` was “inactive”; that for `O=c1[nH]c(=O)[nH]c(=O)[nH]1` was “inactive”.
On the same count and under the same terms, as for `CC(C)OC(=O)Nc1ccccc1`, the entry is “inactive”; as for `CN(C)N=O`, “inactive”; as for `COP(=O)(OC)OC`, “inactive”.
Still for that read-out and setting: the value for `CC(C)C1CCC(Cc2ccc(Cl)cc2)C1(O)Cn1cncn1` (stereo not drawn) was “inactive”.
On to `O=C1C(Cl)=C(Cl)C(=O)c2ccccc21`, for which the outcome was inactive.
Regarding `c1cc[c]([Hg][c]2ccccc2)cc1`, the AC50 was 26.6 µM (active).

A short description of the next experiment: ACEA_AR_antagonist_AUC_viability: ACEA Biosciences xCELLigence Real-Time Cell Analysis on Androgen Receptor Antagonism for Viability (AID 2283776).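 Note: 22Rv1 human prostate cancer cells growing on impedance electrode plates; area under impedance growth curve at 80 h after dosing as viability; hits lower the growth signal relative to DMSO meaning cytotoxicity.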 The procedure, abridged:
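Impedance read-out (RT-CES): area under growth curve at 80 h post-dose, loss of signal scored vs DMSO baseline. 22Rv1 cells; 8-pt 1:4 series, top 100 uM final, ≤0.5% DMSO; biological duplicate.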
In the case of `C=CC#N`, the compound was called inactive.
Same read-out and setting: the value for `C=CCc1ccc(OC)cc1` was “inactive”; that for `O=C(O)C(Cl)(Cl)Cl` was “inactive”; that for `O=C(NCO)NCO` was “inactive”.
`Cn1sc(Cl)cc1=O`: the half-maximal activity concentration (AC50) was 80.7 µM (active).
With `Cc1ccccc1C(=O)Nc1cccc(OC(C)C)c1`, the result was inactive.
Turning to `O=[N+]([O-])c1ccc(O)c([N+](=O)[O-])c1`, the AC50 is 50 µM (active).
Regarding `Clc1nc(Cl)nc(Cl)n1`, the compound was called inactive.
Turning to `CCN1CCC2(CC1)COc1cc3c(cc12)N(C(=O)c1ccc(-c2ccc(-c4nnc(C)o4)cc2C)cc1)CC3`, the AC50 is 10.4 µM (active).
`CC(=O)c1cc(C(C)(C)C)cc2c1CCC2(C)C`: the call was inactive.
Same read-out and setting: as for `C=C(C)C#N`, the entry is “inactive”; as for `C1CCC(NC2CCCCC2)CC1`, “inactive”.
Take `O=c1[nH]c(=O)[nH]c(=O)[nH]1`: the result was inactive.
Same read-out and setting: the value for `O=C1C(Cl)=C(Cl)C(=O)c2ccccc21` was “inactive”.

The values are drawn from PubChem BioAssay (EPA / NIEHS).
